About 100 (0.036%) of roughly 280,000 compounds were called active. About 11% were inconclusive and are not listed. This excerpt belongs to a sample that is enriched for actives. Values without a mark were called inactive. Calls come from the whole dose curve; as a rule, active = well fitted inhibition curve with a large enough effect in the signal ratio, with a control signal flat (not every such curve was filed as active); inconclusive = small, poorly fitted or top-dose-only effect, or effect the other way, or a change in a side signal; inactive = no such curve, though single readings can be large or run the other way; the % refers to the signal ratio.
molecular target: Muscleblind-like protein 1 (Homo sapiens) (UniProt Q9NR56); assay: qHTS Assay for Inhibitors of MBNL1-poly(CUG) RNA binding; details: TR-FRET MBNL1-His/biotin-(CUG)12 binding, 665/545 ratio; series mostly up to 57.5 µM; activity change, negative = inhibition: at the top concentration
Excerpt: NIH Chemical Genomics Center [NCGC] NIH Molecular Libraries Probe Production Centers Network [MLPCN] MLPCN Grant: R03 MH087421-01 Assay Submitter (PI): Charles Thornton NCGC Assay Overview: Expanded CTG repeats in the 3' untranslated region of the DM protein kinase (DMPK) gene causes type I myotonic dystrophy (DM1). DM1 is a multi-systemic disease with a prevalence of 1/7000. Clinical features include myotonia, progressive muscle weakness and wasting, cardiac arrhythmia, insulin resistance, hypersomnolence, cataracts, and other symptoms. The pathogenic effect of expanded CTG repeats stems from deleterious effects of the mutant transcript. CUGexp mRNA accumulates in nuclear foci and sequesters proteins of the muscleblind family, of which MBNL1 is the most common family member in skeletal muscles. The binding interaction between MBNL1 and CUGexp tracts leads to deregulation of alternative splicing and is therefore a key molecular step in the pathogenesis of DM1. To target this binding interaction, we optimized a protein-RNA binding assay in 1536-well format for identification of small molecule inhibitors of biotinylated (CUG)12 and his-tagged MBNL1 binding. Protein-RNA complex of MBNL1-His and Biotin-(CUG)12 captures the detection reagents terbium-labeled anti-His antibody and streptavidin conjugated XL665. This brings the terbium label within close proximity to XL665 to allow time-resolved fluorescence resonance energy transfer (TR-FRET). Inhibitors of MBNL1-(CUG)12 binding will disrupt TR-FRET.
NCGC Assay Protocol Summary: This is a TR-FRET binding assay with MBNL1-His and Biotin-(CUG)12 RNA. The assay uses a ratiometric measurement. In the presence of MBNL1-(CUG)12 complex, the excitation energy is transferred to the XL665 acceptor label, causing emission at 665nm, while the 545nm donor signal […]. Data were normalized to the controls for basal activity (buffer only) and 100% activity (with MBNL1-(CUG)12). […] The final titration was 92 nM to 58 uM. (3) Add 1 ul of terbium labeled anti-His antibody (0.055 ng/ul final concentration) (4) Add 1 ul of streptavidin-XL665 (5 nM final concentration) (5) Incubate 60 min at room temperature (6) Detect the assay plate in a EnVision plate reader (PerkinElmer) with Ex=340 nm, Em1=665 nm and Em2=545 nm. Keywords: mytonic dystrophy type I, DM1, muscleblind like 1, MBNL1, CUG expansion, protein-RNA binding inhibitor, high throughput screening, MLSMR, MLSCN, NIH Roadmap, qHTS and NCGC
% is set by controls: 0 for no effect and ±100 for the full control effect.

Chain of Muscleblind-like protein 1 (Homo sapiens) (Q9NR56 whole entry, looked up): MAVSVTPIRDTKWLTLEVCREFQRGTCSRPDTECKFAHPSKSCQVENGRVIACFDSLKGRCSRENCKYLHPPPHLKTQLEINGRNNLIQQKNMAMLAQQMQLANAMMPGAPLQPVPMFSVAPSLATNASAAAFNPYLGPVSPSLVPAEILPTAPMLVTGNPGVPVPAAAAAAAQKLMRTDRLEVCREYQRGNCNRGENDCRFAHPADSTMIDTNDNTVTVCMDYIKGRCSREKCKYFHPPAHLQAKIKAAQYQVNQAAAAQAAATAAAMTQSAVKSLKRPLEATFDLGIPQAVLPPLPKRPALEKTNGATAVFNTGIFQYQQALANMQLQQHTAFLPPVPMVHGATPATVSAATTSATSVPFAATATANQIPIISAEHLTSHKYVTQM

Compound | activity change, negative = inhibition [%]
Cc1cc(Cl)ccc1C(=O)C1CCCN(C(=O)c2nonc2C)C1 (stereo unspecified) | 0.612
COc1cccc(CCNC(=O)c2cccc(NC(=O)C3=C(C)OCCS3)c2)c1 | -1.35
CCOc1ccc(NC(=O)CCCCCN2C(=O)[C@@H]3Cc4ccccc4CN3C2=O)cc1 | 4.13
CCc1ccc(C(CNc2nc(C(F)(F)F)nc3ccccc23)N(C)C)cc1 (stereo unspecified) | -3.64
CC(=O)N1c2ccc(S(=O)(=O)N3CCC(C(=O)N4CCN(c5ccccc5)CC4)CC3)cc2CC1C (stereo unspecified) | -1.97
Cc1ccc(OCC(=O)Nc2ccc(C(=O)O)cc2NC(=O)COc2ccc(C)c(C)c2)cc1C | 6.17
O=C(NCCCO)c1cc2c([nH]c3ccccc32)c(-c2ccc(F)cc2)n1 | -3.77
CC(C)c1ccc(S(=O)(=O)N2CCN(C(=O)c3ccc(N4CCCC4)c([N+](=O)[O-])c3)CC2)cc1 | -3.33
Cc1cc(=O)[nH]c(Nc2cccc(Br)c2)n1 | -10
COc1ccc(C(=O)CC(=O)C(=O)Nc2cc([N+](=O)[O-])ccc2OC)cc1 | 0.59
Cc1ccc(C)c(N2CCN(C(=O)CCCn3c(=O)c4cccn4c4cccnc43)CC2)c1 | -1.23
CCCCCN(C(=O)CCC(=O)OCC(=O)NCc1ccc(OC)cc1)c1c(N)n(CCCC)c(=O)[nH]c1=O | -3.21
CCCC(=O)N1CCN(c2nnc(-c3ccc(C)cc3)c3ccccc23)CC1 | 15
CC(=O)N1CCOc2ccc(S(=O)(=O)N3CCN(c4cccc(C(F)(F)F)c4)CC3)cc21 | -1.07
CCOc1ccc(CCNC(=O)CCc2nnc3ccc(N4CCCC4)nn23)cc1OCC | 13.4
COc1cccc(CN(C)CC(O)COC(c2ccccc2)c2ccccc2C)c1 (stereo unspecified) | -1.85
COc1cccc(NC(=O)C2CCCN(c3ncnc4c3nc3n4CCCCC3)C2)c1 (stereo unspecified) | -5.89
CCCCN(CCCC)CCCNC(=O)CN1C(=O)COc2ccc(S(=O)(=O)N3CCC(C)CC3)cc21 | -14.2
CCc1ccc(NC(=O)CN2CCC(C(=O)c3ccc(OC)cc3)CC2)cc1 | 2.27
Nc1nc(Nc2ccccc2F)nc(NC2CCCCC2)c1[N+](=O)[O-] | -5.13
O=C(NCc1cccc(Cl)c1)C1CCC(=O)N(C2CC2)C1 (stereo unspecified) | -9.91
COc1cccc(C(=O)Nc2ccc(N3CCN(C(=O)c4ccco4)CC3)cc2)c1 | -4.34
CCCn1c(C2CCCN2c2nc(-c3ccc(OC)cc3)cs2)nc2ccccc21 (stereo unspecified) | 46.7
CC(CCc1ccc(O)cc1)NCc1ccc(Cl)cc1Cl (stereo unspecified) | -4.16
C=CCNc1nc(N)c([N+](=O)[O-])c(NC2CCCCC2)n1 | -5.63
COc1ccc(CCNCc2c(-c3ccccc3)n(C)c3ccccc23)cc1 | -10.3

Compound | activity change, negative = inhibition [%]
CCC(C)[C@H](NC(=O)N1CCn2c1nc1ccccc12)C(=O)NCc1ccc(OC)cc1 (stereo partly specified) | -2.53
CCOc1ccc(NC(=O)C(C)N2C(=O)c3ccccc3C2=O)cc1 (stereo unspecified) | 1.24
COc1ccc(OC)c(CNC(=O)Cn2nc(C)c3c(C)n(-c4ccc(C)cc4)nc3c2=O)c1 | -0.935
COc1ccc(NS(=O)(=O)c2cc(C(=O)Nc3ccccc3C(=O)O)ccc2C)cc1 | -13.3
COc1cccc(C(=O)N/N=C(\C)c2cccc(NC(=O)c3ccc(F)cc3)c2)c1OC | -0.886
COc1ccccc1N1CCN(S(=O)(=O)CCNC(=O)c2ccc(OC(C)C)cc2)CC1 | 1.83
Cc1[nH]c2ccccc2c1C(=O)CN1CC(C)CC(C)C1 (stereo unspecified) | -2.63
Cc1ccc(CN2CCC(n3nccc3NC(=O)CCCc3ccccc3)CC2)o1 | 5.27
Cc1cc(Cl)ccc1OCCCC(=O)Nc1cccc(-n2cnnn2)c1 | -0.924
COc1ccc(CCNC(=O)c2ccccc2OCc2ccccc2)cc1 | -4.43
CCC(=O)c1cn(CCOc2ccccc2OC)c2ccccc12 | 2.83
Cc1nnc(NC(=O)C(c2ccccc2)c2ccccc2)s1 | 1.22
COc1ccc(NC(=O)c2cc([N+](=O)[O-])ccc2NC(=O)CNC2CCCCC2C)c(OC)c1 (stereo unspecified) | 18.6
O=C(Nc1ccccc1N1CCCC1)c1ccc2ccccc2c1 | 9.01
O=C(c1ccccc1)N1N=C(c2ccccc2O)CC1c1ccc(Br)cc1 (stereo unspecified) | -12.2
COc1ccc(CN(C)C(=O)c2cc(-c3ccc(C)cc3C)nc3ccccc23)c(OC)c1OC | -0.265
O=C(NCCCN1CCOCC1)c1ccc2c(c1)N(Cc1cccc(F)c1)C(=O)c1ccccc1S2 | 76.5
Cc1cc(=O)oc2c(C)c(OC(C)C(=O)NC3CCN(Cc4ccccc4)CC3)ccc12 (stereo unspecified) | -6.34
Cc1ccc2nc(-c3ccncc3)cc(C(=O)Nc3ccncc3)c2c1 | 20.1
COC(=O)c1cc(S(=O)(=O)N2CCN(c3cc(C)ccc3C)CC2)c[nH]1 | 0.607
COC(=O)c1ccc(CN2CCCC(C(=O)Nc3cccc(-n4cnnn4)c3)C2)cc1 (stereo unspecified) | -5.86
CCc1ccc(/C=N/NC(=O)c2nnn(-c3nonc3N)c2CN2CCc3ccccc32)cc1 | 1.76
COc1ccc(CC(=O)N/N=C/c2cc([N+](=O)[O-])cc(Br)c2O)cc1 | -0.176
CCOc1ccc(NC(=O)c2nc(SCC)ncc2Cl)cc1 | -14.6
C[C@H](NC(=O)[C@@H]1Cc2ccccc2CN1C(=O)OC(C)(C)C)C(=O)NC1CCCC1 | 0.26

From PubChem BioAssay AID2675 (National Center for Advancing Translational Sciences (NCATS), 2010)
